According to PubChem BioAssay (NCATS):
Records with an inconclusive call do not appear. Calls of active or inactive are those of the source. Calls follow the shape of the dose curve; as a rule, active = well fitted cell-killing curve with a large enough effect; inconclusive = small, poorly fitted or top-dose-only effect; inactive = flat fitted curve, though single readings scatter.
Potency is read from the fitted curve at half-maximal effect.

Assay: Quantitative highthroughput screen to assess conditional lethalithy of NOMO1 cells grown in RPMI1640 with untreated serum (RPMI+s) (AID 1963876); also: nearly all actives have a fitted effect of over 35% in size
Conditions: NOMO1 AML cells in RPMI+serum, CellTiter-Glo viability, 48 h; series mostly up to 45.8 µM; viability: at the top concentration
Source text: Assay Provider: Jason Cantor Ph.D.
Department of Biochemistry
University of Wisconsin-Madison, Madison, WI, USA
Chemical screening studies have identified drug sensitivities across hundreds of cancer cell lines but most putative therapeutics fail to translate. Discovery and development of drug candidates in models that more accurately reflect nutrient levels in human blood is a major challenge. Here we performed high-throughput screens in conventional versus Human Plasma-Like Medium (HPLM) to identify compounds that were "missed" when screening using the artificial culture condition. Sets of conditional anticancer compounds spanned phases of clinical development and included non-oncology drugs were assessed. […] We also traced conditional phenotypes for several chemotherapeutics to availability of HPLM-specific metabolites and confirmed others for compounds whose reported targets are encoded by nonessential genes. Our findings establish generalizable strategies for exploiting conditional lethality in HPLM to reveal therapeutic candidates and mechanisms of action in cancer cells.
Described herein are the results of each viability screens against three cell lines: NOMO1 (an acute myeloid leukemia cell line); P12-Ichikawa (a T-cell acute lymphoblastic leukemia); and SEM (a B-cell ALL). Each assay was screened using 3 different cell culture media: homemade human plasma-Like medium with 10% dialyzed fetal bovine serum (HPLM+ds); RPMI1640 with 10% untreated FBS and 5mM glucose (RPMI+s); and RPMI1640 with 10% dialyzed fetal bovine serum and 5 mM glucose (RPMI+ds).
PROTOCOL TABLE (as described by Inglese J, Shamu CE and Guy RK. 2007)
SEQUENCE No. (e.g., 1, 2, 3, etc.); […] (e.g., Cells, Incubation, Reagent, etc.); VALUE and DESCRIPTION.
1; Cells; 5 uL; white, solid bottom 1536-well Greiner assay plate.
2; Compounds; 23 nL; Kalypsis pin tool (Wako USA) equipped with a 1536-well pin head to transfer to the assay plates.
3; Incubation; 48 hours; 37C incubation.
4; Reagent; 3 uL; CellTiter Glo (Promega).
5; Incubation; 5 min, room temperature
6; Detection; Luminescence, Viewlux PerkinElmer.
NOTES (numbers refer to Sequence numbers above)
1. Briefly, 5 ul of cell reagent was dispensed using a Multidrop Combi Dispenser. The NOMO1 and SEM cells were plated at 500 cells/well and the P12-Ichikawa line at 1000 cells/well.
2. After seeding the cells, 23 nL of MIPE 4.1 library compounds (in DMSO) were added to each plate using a Kalypsys 1536 Pintool dispenser. Bortezomib at final concentration of […] and DMSO were added to each plate as positive and negative controls respectively. For each screen, MIPE 4.1 compounds were added over an eleven-point concentration range […] in 3-fold dilutions.
3. Each plate was covered with a stainless steel gasketed lid to prevent evaporation and incubated for 48 hour at 37C, 95% relative humidity, and 5% CO2.
4-5. Three microliter CellTilter-GloTM luminescent substrate mix (Promega) reagent was added to the assay plate and incubated at room temperature for 5 min.
6. The luminescence signal was measured using a ViewLux (PerkinElmer) multiplate reader with a 2 second exposure time per plate. Data for each compound were normalized as percent viability such that measurements for DMSO and the empty well controls in each plate were defined as 100% and 0%, respectively.
In the case of `C[C@@H]1[C@H](C)CC[C@]2(C(=O)O)CC[C@]3(C)C(=CC[C@@H]4[C@@]5(C)CC[C@H](O)C(C)(C)[C@H]5CC[C@]43C)[C@@H]12`, the “viability” value is reported as 97.1% [at 92.2 µM] (inactive). In the case of `CC(=NNC(=S)N1CCC1)c1ccccn1`, the Potency is reported as 0.0083 µM (active). For `C[C@@H]1O[C@@H](O[C@H]2CC[C@@]3(C)[C@H](CC[C@@H]4[C@H]3C[C@@H](O)[C@]3(C)[C@@H](C5=CC(=O)OC5)CC[C@]43O)C2)C[C@H](O)[C@@H]1O[C@H]1C[C@H](O)[C@H](O[C@H]2C[C@H](O)[C@@H](O)[C@@H](C)O2)[C@H](C)O1` (stereo in doubt), the Potency was 0.605 µM (active). With `Nc1[nH]nc2nnc(-c3c(-c4ccccc4)nn4ccccc34)cc12` the Potency was 1.48 µM (active). In the case of `CC(=O)N[C@H]1[C@@H]([C@H](O)[C@H](O)CO)OC(C(=O)O)=C[C@@H]1N=C(N)N`, the “viability” value is reported as 99% (inactive). In the case of `CCCCCCCCCCCCCCCC(=O)O[C@H]1[C@@H](O)[C@@H](O)[C@@H]([C@H](NC(=O)[C@@H]2C[C@@H](CCC)CN2C)[C@H](C)Cl)O[C@@H]1SC`, the Potency is reported as 11.8 µM (active). For `C[C@H](NCc1ccc2c(c1)nc(NC(=O)c1ccc(-c3cn[nH]c3)s1)n2CCc1ccccc1)C(C)(C)C`, the Potency was 9.35 µM (active). In the case of `CC1(C)CCC(c2ccc(Cl)cc2)=C(CN2CCN(c3ccc(C(=O)NS(=O)(=O)c4ccc(N[C@H](CCN5CCOCC5)CSc5ccccc5)c(S(=O)(=O)C(F)(F)F)c4)cc3)CC2)C1`, the Potency is reported as 0.662 µM (active). For `CCCCCCCCCCCC1=C(O)C(=O)C=C(O)C1=O`, the Potency was 0.332 µM (active). With `CN(C)C/C=C/C(=O)Nc1ccc(C(=O)Nc2cccc(Nc3ncc(Cl)c(-c4c[nH]c5ccccc45)n3)c2)cc1` the Potency was 0.331 µM (active). With `CNc1nccc(-c2cccnc2Oc2cc(C(=O)Nc3cccc(C(F)(F)F)c3)ccc2C)n1` the “viability” value was 91.2% (inactive). In the case of `C#CCN(C)CC1=Cc2ccccc2Oc2ccccc21`, the “viability” value is reported as 98.6% (inactive). With `COC(=O)Nc1nc2ccc(C(=O)c3ccccc3)cc2[nH]1` the Potency was 3.32 µM (active). In the case of `CC(C)CN(C[C@@H](O)[C@H](Cc1ccccc1)NC(=O)O[C@H]1CO[C@H]2OCC[C@H]21)S(=O)(=O)c1ccc(N)cc1`, the “viability” value is reported as 101% (inactive). For `NC(=O)c1cccc(N)c1`, the “viability” value was 114% (inactive). For `Cn1ccc2cc3c(cc21)CCN3C(=O)Nc1cccnc1`, the “viability” value was 103% (inactive). In the case of `CN1c2cc(O)c(N=NC(N)=O)cc2CC1S(=O)(=O)O` (stereo not given), the “viability” value is reported as 97.8% (inactive). With `COc1cc2ncnc(Nc3cccc(Br)c3)c2cc1OC` the “viability” value was 110% (inactive). For `COC(=O)c1ccc2c(C(=Nc3ccc(N(C)C(=O)CN4CCN(C)CC4)cc3)c3ccccc3)c(O)[nH]c2c1`, the “viability” value was 96.4% (inactive). With `CCCCCCCCCC(=O)N[C@@H](Cc1c[nH]c2ccccc12)C(=O)N[C@H](CC(N)=O)C(=O)N[C@@H](CC(=O)O)C(=O)N[C@@H]1C(=O)NCC(=O)N[C@@H](CCCN)C(=O)N[C@@H](CC(=O)O)C(=O)N[C@H](C)C(=O)N[C@@H](CC(=O)O)C(=O)NCC(=O)N[C@H](CO)C(=O)N[C@@H]([C@@H](C)CC(=O)O)C(=O)N[C@@H](CC(=O)c2ccccc2N)C(=O)O[C@@H]1C` the “viability” value was 96.9% (inactive). In the case of `CNC(=O)c1ccccc1Sc1ccc2c(C=Cc3ccccn3)n[nH]c2c1`, the Potency is reported as 2.35 µM (active). With `O=C1NC(=O)C(=Cc2ccc3nccnc3c2)S1` the “viability” value was 109% [at 23.2 µM] (inactive). For `CN1CC[C@@H](c2c(O)cc(O)c3c(=O)cc(-c4ccccc4Cl)oc23)[C@@H](O)C1`, the Potency was 0.469 µM (active). With `COc1cccc2c1C(=O)c1c(O)c3c(c(O)c1C2=O)C[C@@](O)(C(=O)CO)C[C@@H]3O[C@H]1C[C@H](N)[C@@H](O)[C@H](C)O1` the Potency was 2.96 µM (active). In the case of `O=C(C[C@@H]1CC=CCCC(=O)O[C@H](c2ccccc2)CNC1=O)NCc1ccc(Cl)cc1`, the “viability” value is reported as 102% (inactive). In the case of `CCn1nnc2c(N3CCOCC3)nc(-c3ccc(NC(=O)Nc4ccc(C(=O)N5CCN(C)CC5)cc4)cc3)nc21`, the “viability” value is reported as 68.6% (inactive). In the case of `Cc1cccc(Nc2nc(-c3ccncc3)cs2)c1`, the “viability” value is reported as 94.4% (inactive). For `COC(=O)Nc1ccc(-c2nc(N3CCOCC3)c3cnn(C4CCN(Cc5cccnc5)CC4)c3n2)cc1`, the Potency was 4.69 µM (active). With `CC1(C)CC(=O)c2c(C(F)(F)F)nn(-c3ccc(C(N)=O)c(NC4CCC(O)CC4)c3)c2C1` (stereo not given) the Potency was 0.209 µM (active). In the case of `CC(C)CC(=O)Nc1n[nH]c2c1CN(C(=O)C1CCN(C)CC1)C2(C)C`, the Potency is reported as 3.72 µM (active). In the case of `CN1CCN(CCCN2c3ccccc3Sc3ccc(C(F)(F)F)cc32)CC1`, the Potency is reported as 1.87 µM (active). With `O=C(NCCS(=O)(=O)c1ccc(C(F)(F)F)cn1)c1ccc(Cl)cc1` the “viability” value was 95.5% (inactive). For `Nc1ccn([C@@H]2O[C@H](CO)[C@@H](O)C2O)c(=O)n1` (stereo not given in full), the “viability” value was 102% (inactive). With `CCNC(=O)[C@H]1O[C@@H](n2cnc3c(N)nc(NCCc4ccc(CCC(=O)O)cc4)nc32)[C@H](O)[C@H]1O` the “viability” value was 96.1% (inactive). In the case of `COc1ccc(-c2nc3ccc(C4=NNC(=O)CC4C)cc3[nH]2)cc1` (stereo not given), the “viability” value is reported as 106% (inactive). For `O=c1ccn([C@@H]2O[C@H](CO)[C@H](O)[C@@H]2F)c(=O)[nH]1`, the “viability” value was 91.7% (inactive). In the case of `Cc1cccc(C#Cc2ccccc2)n1`, the “viability” value is reported as 99.7% (inactive). In the case of `Cc1cc(-c2nnc3n2CCCCC3)c(C)n1-c1ccccc1`, the “viability” value is reported as 101% (inactive). For `CCCNC(=O)[C@H]1O[C@H]1C(=O)N[C@H](C(=O)N1CCC[C@@H]1C(=O)OC)C(C)CC` (stereo not given in full), the Potency was 13.2 µM (active). For `COC(=O)[C@]12CCC(C)(C)C[C@@H]1[C@@H]1C(=O)C=C3[C@@]4(C)C=C(C#N)C(=O)C(C)(C)[C@@H]4CC[C@@]3(C)[C@]1(C)CC2`, the Potency was 9.35 µM (active).
